Assay results: PubChem BioAssay AID624296 (National Center for Advancing Translational Sciences (NCATS), 2012)
The whole screen tested about 350,000 compounds, of which about 9,900 (2.8%) were called active. About 15% were inconclusive and are not listed. This is one part of a sample in which actives are shown more often than they occur. Calls come from the whole dose curve; as a rule, active = well fitted activation curve with a large enough effect; inconclusive = small, poorly fitted or top-dose-only effect; inactive = no such curve, though single readings can be large or run the other way.

assay: A quantitative high throughput screen for small molecules that induce DNA re-replication in MCF 10a normal breast cells.; note: nearly all actives have a fitted effect of over 50% in size; for activity, positive = re-replication: % of control where 0% means no effect; settings: MCF 10A DNA re-replication, Hoechst nuclear intensity, 48 h; series mostly up to 46.1 µM; activity, positive = re-replication: at the top concentration
Potency is the fitted concentration of half-maximal effect.

| SMILES | Potency | activity, positive = re-replication |
| --- | --- | --- |
| Cc1ccc(C(=O)Nc2ccc3c(c2)OCCO3)cc1S(=O)(=O)N1CCOCC1 | – | 8.12% (inactive) |
| C/C(CC(=O)Nc1ccc(N(C)C)cc1)=N\NC(=O)c1ccccc1F | – | -3.45% (inactive) |
| CC(=NNC(=O)c1ccc2nc[nH]c2c1)c1ccc(Br)cc1 | – | 0.489% (inactive) |
| CC1(C)CC(=O)C=C(c2ccc3ncccc3c2)C1 | – | 6.67% (inactive) |
| CC(=O)Nc1ccc(C(=O)NNC(=O)CCCCC(=O)NNC(=O)c2ccc(NC(C)=O)cc2)cc1 | – | 5.58% (inactive) |
| CC[C@]12c3[nH]c4cc(CCC(=O)N(C)C)ccc4c3CCN1C(=O)[C@@H](CC(=O)NCC13CC4CC(CC(C4)C1)C3)C[C@@H]2C(=O)N1CCN(C(=O)C2CC2)CC1 | – | 5.53% (inactive) |
| CC1CCCN(CC(=O)Nc2cc(Cl)ccc2Oc2ccccc2)C1 (stereo not drawn) | 18.4 µM (active) | – |
| CN1CCN(S(=O)(=O)c2ccc(N3CCN(c4ccccc4O)CC3)c([N+](=O)[O-])c2)CC1 | – | 2.95% (inactive) |
| O=C(C1Cc2ccccc2CN1C(=O)c1ccco1)N1CCN(c2ccccc2)CC1 (stereo not drawn) | – | 7.91% (inactive) |
| CC(C)=C(NC(=O)c1ccccc1)C(=O)N/N=C(\C)c1ccccc1O | – | -3.76% (inactive) |
| OCC1(CO)CC2(C1)CC(CO)(CO)C2 | – | -1.42% (inactive) |
| Cc1ccc(N2NC(=O)/C(=C/C=C/c3ccco3)C2=O)cc1C | 23.1 µM (active) | – |
| Cc1ccccc1-n1c(C)cc(/C=C2\NC(=O)NC2=O)c1C | 25.9 µM (active) | – |
| Cc1noc(C)c1COc1ccc(C(=O)NCCOc2ccccc2)cc1 | – | -5.83% (inactive) |
| COC(=O)c1sc(N2CCN(Cc3ccccc3)CC2)nc1N | – | -1.54% (inactive) |
| CCOC(=O)[C@H]1[C@H]2COc3ccc(Br)cc3[C@@H]2N2C(=O)CN(C)C(=O)[C@@]12C | – | 46.2% (inactive) |
| CCOC(=O)C1CCCN(C(=O)CSc2nnc3nc(C)cc(C)n23)C1 (stereo not drawn) | – | -3.48% (inactive) |
| Cc1ccc(S(=O)(=O)N(C)C)cc1NC(=O)CN1c2cccc3cccc(c23)S1(=O)=O | – | 2.38% (inactive) |
| Cc1cc(C(=O)OCC(=O)NCc2ccco2)c(C)n1-c1ccccc1 | 6.31 µM (active) | – |
| COc1ccc(-c2ccc3c(c2)[C@@H]2C[C@H](N(C)S(=O)(=O)c4ccccc4)[C@H]([C@H](C)O)C(=O)N2CC3)cc1 | – | -0.341% (inactive) |
| CC1CCCCC1NC(=O)Cn1c(=O)cnc2ccccc21 (stereo not drawn) | – | -2.91% (inactive) |
| CN1C(=O)[C@H]2[C@@H](/C=C/c3ccccc3)N3C(=O)CN(Cc4ccc(-c5ccccc5)cc4)C(=O)[C@@]3(C)[C@H]2C1=O | – | 9.52% (inactive) |
| NNC(=O)c1oc2nc(-c3ccccc3)cc(-c3ccco3)c2c1N | 20.6 µM (active) | – |
| CSc1c(SCc2ccccc2)cnn(Cc2ccccc2)c1=O | 18.4 µM (active) | – |
| Cc1ccc2cc(/C=N/NC(=O)[C@@H]3CCCN3)c(Cl)nc2c1 | – | 5.15% (inactive) |
| CCC1(C)Cc2c(sc3nc4n(c(=O)c23)CCCS4)CO1 (stereo not drawn) | – | 9.25% (inactive) |

| SMILES | Potency | activity, positive = re-replication |
| --- | --- | --- |
| Cc1ccsc1C(=O)NNC(=O)COc1ccc(Br)cc1 | – | 2.39% (inactive) |
| O=C(CN1CCN(c2nc(-c3ccccc3)cs2)CC1)NCc1ccc2c(c1)OCO2 | 11.6 µM (active) | – |
| Cc1cc(N2CCCC2)ccc1NC(=O)COc1ccc(Cl)cc1 | – | -0.481% (inactive) |
| CC1CCC(CN2CCN=C2N(C)C)CC1 (stereo not drawn) | – | 2.36% (inactive) |
| COc1ccc(-c2oc(/N=C/N3CCCC3)c(C#N)c2-c2ccc(OC)cc2)cc1 | – | 4.62% (inactive) |
| COc1cccc(C(=O)OCC(=O)c2[nH]c(C)c(C(C)=O)c2C)c1 | – | 15.1% (inactive) |
| c1ccc(-c2c[nH]c(-c3ccccc3)c2)cc1 | – | 18.5% (inactive) |
| O=C(NCC1CCCCC1)NCC1CCCCC1 | – | -1.83% (inactive) |
| CCC(C(=O)NC1CCCCC1)N(C(=O)c1snc(C(N)=O)c1N)c1ccc(OC)cc1OC (stereo not drawn) | – | -0.467% (inactive) |
| CCC1([N+](=O)[O-])COC(c2ccc(C(C)C)cc2)OC1 (stereo not drawn) | – | 1.18% (inactive) |
| O=c1c2ccccc2ncn1CCc1ccncc1 | – | -0.822% (inactive) |
| COCC(=O)N=Nc1c(O)[nH]c2ccccc12 | – | -10.6% (inactive) |
| CCCCN(C(=O)c1nn(C)c(=O)c2ccccc12)c1c(N)n(CCC)c(=O)[nH]c1=O | – | -7.2% (inactive) |
| CCS(=O)(=O)C1=NSC2=NC(=O)/C(=C\c3cc(C)n(-c4cccc(OC)c4)c3C)C(=N)N21 | 5.8 µM (active) | – |
| COc1ccccc1/C=N/Nc1nc(C)c(C(C)=O)s1 | – | 5.97% (inactive) |
| CCC(C(=O)N1CCN(S(=O)(=O)c2sc(C(=O)O)c(C)c2C(=O)O)CC1)c1ccccc1 (stereo not drawn) | – | 6.28% (inactive) |
| Nc1cc(N)nc(SCC(=O)Nc2cccc(S(=O)(=O)N3CCCCC3)c2)n1 | – | -1.51% (inactive) |
| Cc1ccc(NC(=O)COC(=O)C2CC2)cc1S(=O)(=O)N1CCOCC1 | – | -4.67% (inactive) |
| O=[N+]([O-])c1ccc(COc2ccccc2CN2CCOCC2)cc1 | – | 18.5% (inactive) |
| COCCN(Cc1ccccc1)C(=O)Cc1ccc(S(=O)(=O)N2CCOCC2)s1 | – | -9.64% (inactive) |
| Cc1ccc(COc2ccc(/C=N/NC(=O)CN3CCCCC3)cc2)cc1 | – | 0.536% (inactive) |
| CCn1c(=N)c(S(=O)(=O)c2ccc(F)cc2)cc2c(=O)n3ccccc3nc21 | 13 µM (active) | – |
| Nc1nonc1-n1nnc(C(=O)N/N=C/c2cc(Br)ccc2O)c1CSC1=NCCS1 | 10.3 µM (active) | – |
| COCc1nnc(NC(=O)c2ccc3c(c2)OCO3)s1 | – | -0.575% (inactive) |
| CCN(CC)CCNC(=O)c1ccc(NC(=O)c2cc(-c3ccncc3)nc3ccccc23)cc1 | – | 8.64% (inactive) |
| Cc1ccccc1C(=O)Nc1ccccc1NC(=O)c1ccccc1C | – | 6.72% (inactive) |

| SMILES | Potency | activity, positive = re-replication |
| --- | --- | --- |
| O=C(COc1ccc(Cl)cc1Cl)N/N=C/c1ccccn1 | – | 7.32% (inactive) |
| CC(C)N(C(=O)c1ccc(-c2ccccc2F)cc1)C(C)C | – | -4.52% (inactive) |
| Cc1csc(SCC(=O)N(c2ccccc2)C(C)C)n1 | – | 15.8% (inactive) |
| C=CCn1c(=S)[nH]c2nc3c(cc2c1=O)COC(C)(C)C3 | – | 1.01% (inactive) |
| CCCCSc1nc2ccccc2[nH]1 | – | -11% (inactive) |
| O=S1(=O)CSCS(=O)(=O)C1 | – | -2.53% (inactive) |
| CN(C)/N=C/c1cn(-c2ccccc2)nc1-c1cccnc1 | – | 0.925% (inactive) |
| O=C1COc2ccc(C(=O)CSc3ccc(Br)cc3)cc2N1 | – | -6.85% (inactive) |
| CCn1c(SCC(=O)Nc2nccs2)nnc1-c1ccco1 | – | 0.979% (inactive) |
| Cc1[nH][nH]c(=O)c1C(c1ccc(-c2ccc(Cl)cc2)o1)c1c(C)[nH][nH]c1=O | 20.6 µM (active) | – |
| CCCCNC1(C#N)CCN(Cc2ccccc2)CC1 | – | -3.09% (inactive) |
| Cc1ccc(-n2nc3ccc(NC(=O)/C=C/c4ccco4)cc3n2)cc1C | 8.2 µM (active) | – |
| NS(=O)(=O)c1ccc(CCNC(=O)c2ccc(Cl)c(S(=O)(=O)N3CCCCCC3)c2)cc1 | – | 20.2% (inactive) |
| Nc1ccccc1SCc1cc([N+](=O)[O-])cc2c1OCOC2 | – | 10.5% (inactive) |
| CN(C(=O)c1cccc(NC(=O)Cc2ccc(NC(=O)C3CCCN(C(=O)C4CC4)C3)cc2)c1)C1CC1 (stereo not drawn) | – | -45.3% (inactive) |
| Cc1oc2cc(Br)c(O)c(Br)c2c1C(=O)c1ccccc1 | – | 3.43% (inactive) |
| C=C(C)CNc1cc(S(=O)(=O)N2CCOCC2)ccc1Oc1ccccc1 | – | 1.46% (inactive) |
| O=C(COC(=O)c1cc(S(=O)(=O)N2CCOCC2)ccc1Cl)NCCc1ccccc1 | – | 16.1% (inactive) |
| CCC(Cc1ccccc1)NC(=O)C1CCCCC1 (stereo not drawn) | 0.651 µM (active) | – |
| O=C1Nc2c(Br)cc(Br)cc2C1(O)N1CCOCC1 (stereo not drawn) | 8.2 µM (active) | – |
| CC/C(=N\NC(=O)c1ccccc1Cl)c1ccc(Br)s1 | – | 4.13% (inactive) |
| CC(=O)Nc1ccc(C(=O)N(C2=NC(C)CS2)c2ccc(Cl)cc2)cc1 (stereo not drawn) | 5.17 µM (active) | – |
| COc1ccccc1N(CC(=O)Nc1c(C)n(C)n(-c2ccccc2)c1=O)S(=O)(=O)c1ccccc1 | – | -2.95% (inactive) |
| COc1cccc(-c2cc(C(=O)N/N=C/c3ccc(OC)c(COC(C)=O)c3)c3ccccc3n2)c1 | – | 9.77% (inactive) |
| C=CC(=O)Nc1ccc(Nc2ccnc(Nc3ccc(N4CCN(C)CC4)cc3)n2)cc1 | 20.6 µM (active) | – |
| Cc1ccc(S(=O)(=O)C2(S(=O)(=O)c3ccc(C)cc3)CCCC2)cc1 | 8.2 µM (active) | – |

| SMILES | Potency | activity, positive = re-replication |
| --- | --- | --- |
| O=C(Nc1cc(S(=O)(=O)N2CCOCC2)ccc1N1CCOCC1)c1c(F)cccc1Cl | – | 5.34% (inactive) |
| COc1ccc(Cl)cc1NC(=O)CCN1CCOCC1 | – | -2.83% (inactive) |
| Cc1nc2ccccc2c(C(=O)O)c1-c1ccccn1 | – | 0.373% (inactive) |
| COc1ccc(OC)c(Nc2nc(-c3ccc(O)c(O)c3)cs2)c1 | 8.2 µM (active) | – |
| Cc1ccc(-c2nn(-c3ccccc3)cc2C(=O)Nc2cccc(S(=O)(=O)N3CCOCC3)c2)cc1 | – | 1.34% (inactive) |
| OCc1ccc(-c2ccccc2)c(-c2ccccc2)c1 | 23.1 µM (active) | – |
| CC(=O)Nc1ccc(C(=O)/C=C/c2ccc[nH]2)cc1 | – | 14.4% (inactive) |
| CN(C(=O)c1ccc(NC(=O)Cc2cccc(NC(=O)C3CCN(C(=O)c4ccccc4)CC3)c2)cc1)C1CC1 | – | -0.344% (inactive) |
| COc1cccc(N(CC(=O)Nc2cccc(F)c2)S(C)(=O)=O)c1 | – | 0.363% (inactive) |
| C=CC[C@@H](CC(=O)N[C@@H](CO)Cc1ccccc1)C(=O)NCCOC(=O)[C@@H](CC=C)CC(=O)OC(C)(C)C | – | -4.23% (inactive) |
| Cc1cnc(NC(=O)CSc2nnc(-c3ccc(Cl)cc3Cl)n2N)s1 | – | -3.27% (inactive) |
| COc1ccc(CNC(=O)c2cc3c(=O)n4ccccc4nc3n(CC3CCCO3)c2=N)cc1 (stereo not drawn) | 9.2 µM (active) | – |
| O=S(=O)(Nc1cc(Cl)ccc1N1CCOCC1)c1ccccc1Cl | – | 8.16% (inactive) |
| c1ccc(CNc2ncnc3[nH]ncc23)cc1 | – | 7.58% (inactive) |
| O=C1C=C(NS(=O)(=O)c2ccccc2)C(=O)c2ccccc21 | – | 7.8% (inactive) |
| Cc1ccc(NCc2n[nH]c(=S)n2-c2ccccc2)cc1Cl | – | -1.28% (inactive) |
| CCC(=O)Nc1ccc(C(=O)Nc2cccc(OC)c2)cc1 | – | -24% (inactive) |
| CCc1ccc2c(c1)C1(NN=C(c3ccccc3)S1)C(=O)N2 (stereo not drawn) | 18.4 µM (active) | – |
| Cc1nc2ccc(NC(=O)c3cccc(S(=O)(=O)N4CCOCC4)c3)cc2s1 | – | 9.34% (inactive) |
| NC(=O)c1ccc(NC(=O)COC(=O)c2ccc([N+](=O)[O-])cc2)cc1 | – | 6.98% (inactive) |
| CCCc1nc2c(c(=O)c3ccccc3n2C)c(=O)n1-c1cc(C)cc(C)c1 | – | -0.733% (inactive) |
| CCCCN(CCCC)CC(O)Cn1c2ccccc2c(=O)c2ccccc21 (stereo not drawn) | 18.4 µM (active) | – |
| COC(=O)c1cc(NC(=O)Cc2ccccc2[N+](=O)[O-])ccc1Cl | – | -3.8% (inactive) |
| CC(=O)Nc1ccc(S(=O)(=O)Nc2nc(-c3ccc(C(C)(C)C)cc3)cs2)cc1 | – | -4.78% (inactive) |
| COc1ccc(C2C(C#N)=C(N)Oc3cc(N)ccc32)cc1OC (stereo not drawn) | 18.4 µM (active) | – |
